# Hits are enriched below; roughly 4.8% of the tested compounds scored in any of these assays.
# ATXN2 expr inh: reduces ATXN2 reporter expression in HEK-293 cells; HEK-293 ATXN2-luciferase reporter, luminescence, 24 h; Potency, µM (top dose mostly 57 µM), without a hit: at the highest dose activity change, negative = inhibition, most hits filed as inhibitors; actives 0.72% (n = 360,000); AID 1745845; note: potency is the fitted concentration of half-maximal effect; % is set by controls: 0 for no effect and ±100 for the full control effect; nearly all actives have a fitted effect of over 55% in size
#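 qHTS (up to 57 uM final) was run with 24 h compound exposure of reporter cells at 37 °C. Each well was multiplexed: SteadyGlo luminescence measured ATXN2-luciferase expression after a fluorogenic Gly-Phe-AFC viability readout (25 uM final).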
# S2 tox: reduces viability in counter-screen for ATXN expression inhibitors | S2 cells (HEK-293 line with an ATXN2-luciferase reporter) viability, CellTiter-Fluor protease fluorescence, 24 h | Potency, µM (series often up to 56.7 µM), usual class: cytotoxic | actives 0.49% (n = 400,000); note: potency is the fitted concentration of half-maximal effect; nearly all actives have a fitted effect of over 40% in size
# USP1 inh: blocks the human USP1/UAF1 deubiquitinase complex; AID 743255; actives 0.23% (n = 390,000); Potency, µM (series often up to 57.1 µM), without a hit: at the top dose activity change, negative = inhibition, most hits filed as inhibitors; recombinant USP1/UAF1, Ub-Rhodamine cleavage fluorescence; note: potency is the fitted concentration of half-maximal effect; % is set by controls: 0 for no effect and ±100 for the full control effect; nearly all actives have a fitted effect of over 60% in size
# Target sequence (O94782 whole entry, looked up): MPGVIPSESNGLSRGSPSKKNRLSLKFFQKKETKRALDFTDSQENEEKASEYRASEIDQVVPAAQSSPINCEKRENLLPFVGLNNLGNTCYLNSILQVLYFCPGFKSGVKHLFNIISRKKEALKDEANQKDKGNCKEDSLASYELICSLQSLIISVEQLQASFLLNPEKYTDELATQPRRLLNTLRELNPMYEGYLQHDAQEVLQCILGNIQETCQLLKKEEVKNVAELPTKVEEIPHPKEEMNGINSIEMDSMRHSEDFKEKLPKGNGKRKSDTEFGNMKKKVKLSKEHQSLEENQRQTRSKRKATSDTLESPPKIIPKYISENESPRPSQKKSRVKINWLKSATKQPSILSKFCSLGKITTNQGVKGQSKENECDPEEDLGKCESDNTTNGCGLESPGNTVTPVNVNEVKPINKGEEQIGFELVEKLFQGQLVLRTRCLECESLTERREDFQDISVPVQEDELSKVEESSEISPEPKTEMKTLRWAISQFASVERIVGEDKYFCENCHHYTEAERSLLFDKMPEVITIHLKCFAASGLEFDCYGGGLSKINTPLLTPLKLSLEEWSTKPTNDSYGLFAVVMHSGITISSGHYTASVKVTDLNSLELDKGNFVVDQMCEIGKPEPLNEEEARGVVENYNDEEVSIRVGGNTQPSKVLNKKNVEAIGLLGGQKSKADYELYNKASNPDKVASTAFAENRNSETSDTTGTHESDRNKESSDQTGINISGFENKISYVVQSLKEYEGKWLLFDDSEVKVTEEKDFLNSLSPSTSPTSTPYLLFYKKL
#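 Step one: compound is pinned into 1nM USP1/UAF1 in HEPES pH 7.8 buffer with TCEP. Step two: 15 min room-temperature incubation. Step three: Ub-Rho (150nM final) starts cleavage, tracked by fluorescence over six one-minute reads.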
# USP2a inh: USP2a (human) protease inhibition. O75604. USP2 core, Ub-CHOP2 coupled fluorogenic reporter, 485/531. Potency, µM (doses to about 38.3 µM), inactives show at the highest dose activity change, negative = inhibition, usual class: inhibitors. actives 0.01% (n = 330,000). AID 463254;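 note: potency is the fitted concentration of half-maximal effect; plate controls were DMSO wells for no effect and full inhibition by NEM control for full effect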
#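 Deubiquitinase activity read as fluorescence (485/531 nm) after Ub-CHOP2 cleavage activates the enterokinase reporter on its substrate; USP2 core 10nM, Ub-CHOP2 and substrate 25nM each, 30min compound preincubation then 60min RT; data normalized to NEM, curves fitted.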
# IL-1B inflam inh: inflammasome signaling inhibition, IL-1 beta readout | activity change, % at 57.5 µM | AID 743279 | actives 4.7% (n = 360,000) | THP-1 LPS/ATP IL-1B secretion, AlphaLISA, 16 h; active compounds read low; in the data active = activity change below about -50%; inconclusive = mostly about -30% to -49%; note: % is set by controls: 0 for no effect and ±100 for the full control effect
#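 THP-1 cells pretreated 1 hr with compounds (up to 57.5 uM final), then stimulated with LPS (250 ng/mL final) plus ATP (1.25 mM final); secreted IL-1B measured by AlphaLISA after 16 hr, decreased signal indicating inhibition.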
# Starred values were filed as active, the others as inactive; i = inactive; ? = inconclusive; . = no result shown; [ ] = dose if it differs, or a comment. Unless noted, calls come from the whole dose curve; as a rule, active = well fitted curve in the direction sought with a large enough effect; inconclusive = small, poorly fitted or top-dose-only effect, or another doubt; inactive = no such curve, though single readings can be large; an effect the other way counts as inactive or inconclusive.
SMILES,ATXN2 expr inh,S2 tox,USP1 inh,USP2a inh,IL-1B inflam inh
O=C(CCCC(=O)N/N=C\c1ccccn1)N/N=C\c1ccccn1,2.6%,i,4.0%,3.2%,0.0
Cc1ccc(-c2nc(S(=O)(=O)c3ccc(C)cc3)c(N(C)C)o2)cc1,-2.2%,?,-17.6%,-0.3%,-11.3
CC1=Nc2ccccc2N=C(NC(=O)c2ccccc2)C1c1ccc(Cl)cc1 (centres undefined),?,?,-6.6%,-1.6%,-58.2*
CC(C)c1nc2oc3c(N4CCNCC4)ncnc3c2c2c1CCC2,-5.4%,i,-12.7%,.,-12.8
Cc1cc[n+](CC(=O)c2ccc3c(c2)OCCO3)cc1,-32.0%,i,2.0%,1.6%,-14.2
Cc1cc(C)c(NC(=S)NC(NC(=O)c2ccccc2)C(Cl)(Cl)Cl)c(C)c1 (centres undefined),?,i,-10.7%,1.2%,-74.8*
COc1ccc(NC(=O)C2CC23CCN(Cc2cccc4ncccc24)CC3)cc1Cl (centres undefined),.,i,.,.,.
COc1cccc(CNC(=O)c2ccc(N3CCOCC3)c([N+](=O)[O-])c2)c1,0.8%,i,-11.9%,0.4%,-12.4
CCCCCCCCCCCCCCCCCC(=O)[O][Al],.,i,.,.,.
CSc1ncccc1C(=O)Nc1cccc(S(=O)(=O)N2CCCCC2)c1,.,?,-20.5%,-0.6%,10.5
O=C([C@@H]1C[C@@H](Sc2nc3ccccc3[nH]2)CN1Cc1c(F)cccc1F)N1CCOCC1,.,i,.,.,.
CCN(c1ccccc1)S(=O)(=O)c1ccc(Cl)c(NC(=O)Nc2ccc(Cl)cc2C#N)c1,0.0%,i,-12.4%,0.3%,-53.3*
c1csc(-c2cc(N3CCCCC3)c3ccccc3n2)c1,4.4%,i,?,1.6%,-7.7
O=[N+]([O-])c1ccc(/C=N/Nc2ccnc3cc(Cl)ccc23)o1,-27.5%,?,-24.5%,-1.5%,-94.1*
Clc1ccc2c(c1)C1OCCC1C(c1ccco1)N2 (centres undefined),47.6%,?,-21.8%,4.8%,-74.0*
CCOc1cc(N2CCOCC2)c(OCC)cc1NC(=O)COC(=O)CCOc1cc(C)ccc1C,-5.1%,i,-6.3%,7.3%,-85.9*
O=C(c1ccc(COc2ccc(Cl)cc2)o1)N1CCN(Cc2ccc3c(c2)OCO3)CC1,?,?,-12.7%,-0.9%,-75.9*
Cc1nc(N2CCCCC2)sc1C(=O)c1cccc([N+](=O)[O-])c1,7.1%[11.3 µM],i,-11.4%,4.6%,-103.4*
CC1=NN(c2cccc(C(=O)O)c2)C(=O)/C1=C\C=C/c1ccccc1,?,?,?,2.0%,-102.6*
O=C(CSc1nc(=O)n(Cc2ccco2)c2c1CCC2)NCc1ccc(F)cc1,-13.4%,?,-22.6%,.,.
CCOc1ccc2[nH]c(=O)c(CN(CCN3CCCC3)C(=S)Nc3ccccc3OCC)cc2c1,-33.7%,?,-23.9%,-0.2%,-101.5*
CCOC(=O)C(C)NC(=O)CCc1nnc2ccc(N3CCC(C)CC3)nn12 (centres undefined),.,?,-21.2%,-2.5%,-97.0*
N#Cc1cc2c(nc1SCc1cccnc1)CCCCC2,14.7%,i,?,.,-65.7*
Cc1ccccc1COC[C@H](CC(C)C)N1CCN(C(=O)c2cccc(C(F)(F)F)c2)CCC1=O,-21.5%,?,-15.3%,0.2%,-15.6
N#C/C(=C\c1ccccc1)c1ccccn1,19.0%,i,3.6%,14.5%,0.0
Cc1ccc(NC(=O)CSC2=NCCN2)cc1,13.5%,i,-19.8%,3.8%,-61.1*
COc1ccc2c3c([nH]c2c1)C1CC2C(CC(O)C(OC)C2CO)CN1CC3 (centres undefined),5.6%,i,?,3.5%,11.3

# Assay outcomes (PubChem BioAssay)
